The nature of assay [1]: yeast TOR pathway RPL19A-GFP modulators, primary screen, cell-based, S. cerevisiae, multiplex flow cytometry (AID 1862; in the data active = percent of DMSO control GFP below about 86%;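 also: lower values mimic rapamycin by blocking the RPL19A rise seen in DMSO cells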). Particulars: S. cerevisiae RPL19A-GFP strain, flow cytometry fluorescence, 3 h; at 10 µM; stronger effect = lower value. In general terms: Flow cytometry measures light scatter and fluorescence of single cells or particles in a stream.
Assay [2] in a line: modulators of MEP2-GFP levels in yeast, primary screen, S. cerevisiae, multiplex flow cytometry (AID 1867;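 active = GFP response, as percent of the DMSO control, above the screen-wide mean plus 3 SD, about 139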;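 also: median GFP channel fluorescence of barcode-gated MEP2-GFP cells measured by flow cytometry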). Particulars: S. cerevisiae MEP2-GFP strain, 3 h, at 10 µM, stronger effect = higher value, 100% means same as DMSO wells.
Assay [3] can be described thus: modulators of CIT2-GFP expression in yeast, primary screen, S. cerevisiae, GFP fusion, multiplex flow cytometry (AID 1870;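 active = percent response above a set limit, the screen-wide mean plus 3 SD, cut at about 130% in these data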;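 also: barcoded CIT2-GFP strain pooled with four other GFP strains with rapamycin as positive control; median GFP fluorescence per well over plate mean of DMSO wells so 100% = DMSO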). The settings on record: 3 h, at 10 µM, stronger effect = higher value.
A short description of assay [4]: modulators of LAP4-GFP expression in yeast, primary screen, S. cerevisiae, multiplex flow cytometry (AID 1873;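 active = GFP signal, as percent of the solvent control, above the screen mean plus 3 SD, about 149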). Particulars: 3 h, at 10 µM, stronger effect = higher value.
Assay [5] in a line: modulators of AGP1-GFP expression in yeast TOR pathway, primary screen, cell-based, multiplex flow cytometry, S. cerevisiae (AID 1887;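 active = GFP signal above the screen-wide mean plus 3 SD, that is over about 124.5% of the solvent control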;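 also: AGP1-GFP fusion strain of S. cerevisiae within a five-strain barcoded multiplex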). Particulars: 3 h, at 10 µM, stronger effect = higher value.
Assay [6] is described as follows: inhibitors of CD8+ T cell-vesicle binding, pilot screen, LFA-1/ICAM-1 modulator project, MLPCN validation set, flow cytometry (AID 2523;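 active = response below a set limit, under 55% cells CD8-positive and vesicle-bound, and CD8 cells' 90th-percentile brightness under 279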;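 as to vesicle binding response: mean PE anti-B7-1 fluorescence of CD8+ cells relative to row control; 100% = QL9-loaded vesicles with DMSO vehicle in the same plate row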). The settings on record: 2C mouse CD8+ T cells, at 7 µM, stronger effect = lower value; double positive events: measured here: CD8+/vesicle+ event percentage.
Assay [7] has as its target Integrin beta-1 (Homo sapiens) + Integrin alpha-4 (Homo sapiens) (UniProt P13612+P05556). Briefly: inhibition of HUTS-21 binding to VLA-4, pilot screen, VLA-4 allosteric modulator project, U937 cells, HUTS-21 mAb, flow cytometry, validation set (AID 2674;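 active = inhibition above 50%, about 3 SD of the validation set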;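 also: antibody binding induced by the VLA-4 ligand LDV present at three times its Kd; 0% = LDV ligand with antibody and no compound and 100% = antibody without LDV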). Particulars: HUTS-21 LIBS mAb binding, at 6.7 µM, stronger effect = higher value, binding induced by LDV ligand.
A short description of assay [8]: superoxide lowering in aged yeast cells, pilot screen, validation compound set (AID 2706;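 active = superoxide response below 65% of plate, a cut near 3 SD across the whole screen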;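 also: yeast exposed to compound for one week at 30 degrees C before staining; 100% = mean of all compound wells on the same plate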). The settings on record: S. cerevisiae aging, superoxide DHE fluorescence; at 10 µM; stronger effect = lower value.
Assay [9] has as its target Beta-adrenergic receptor kinase 1 (Homo sapiens) (UniProt P25098). Briefly: GRK2 binders displacing RNA aptamer, biochemical, validation, human GRK2, bead flow cytometry (AID 488806;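 active = aptamer binding inhibition above 30%, about 3 SD of noise from non-fluorescent compounds; inactive = inhibition at or below 30%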). The settings on record: bead-bound GRK2, FAM-aptamer displacement, at 10 µM, stronger effect = higher value.
For assay [10], the target named is Beta-2 adrenergic receptor (Homo sapiens) (UniProt P07550). The assay is described as follows: beta2AR agonists driving receptor internalization, pilot screen, cell-based, FAP fluorogen, flow cytometry, validation set (AID 504459;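 active = percent response above 42, roughly 3 SD of non-fluorescent test compounds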;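 also: agonist-driven loss of surface beta2AR via internalization measured by FAP dye flow cytometry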). The settings on record: Am2.2-beta2AR cells, FAP surface receptor flow cytometry; at 10 µM; stronger effect = higher value.
Assay [11] addresses AP-2 complex subunit beta (Homo sapiens) (UniProt P63010). Briefly: inhibitors of arrestin peptide binding to AP2, pilot screen, biochemical, validation set, GST-AP2 beads, flow cytometry (AID 504541;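 active = inhibition above 54%, about 3 SD of non-fluorescent compounds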;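 also: AP2 carries R879A mutation and is captured from E. coli lysate; bead-bound FITC arrestin peptide fluorescence measuring arrestin peptide binding to AP2; 0% = DMSO wells and 100% = excess unlabeled arrestin peptide control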). The settings on record: FITC arrestin peptide, at 10 µM, stronger effect = higher value, AP2 beta2 appendage fragment, R879A mutant.
Assay [12] can be described thus: yeast V-ATPase proton transport modulators, S. cerevisiae, pHLuorin, HTS validation (AID 504600; in the data active = response above about 15%;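 also: plate controls were DMSO for no effect and reference compound for full effect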). Particulars: S. cerevisiae pHLuorin cytosolic pH, at 10 µM, stronger effect = higher value.
Assay [13] concerns anti-desmoglein-3 scFv antibody binding to human DSG3. Briefly: inhibitors of anti-DSG3 scFv binding to DSG3, pilot screen, biochemical, validation compound set, bead-based, flow cytometry (AID 588368;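 active = binding below the plate cutoff, the plate median minus 3 SD, with a reading above zero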;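 also: signal is the median channel fluorescence of bead-bound GFP antibody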). Particulars: Protein G beads, DSG3-Fc, scFv-GFP binding, at 10 µM, stronger effect = lower value.
Assay [14] in a line: inhibitors of fungal efflux pumps CDR1, CDR2, MDR1, pilot screen, validation compound set, multiplex, phenotypic (AID 588506;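 active = efflux inhibition above 0.42, the validation set average plus 4 SD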;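 also: Nile Red retained in cells so higher fluorescence means more efflux inhibition; 0 = negative control wells and 1 = enniatin B 25 µM full block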). Particulars: S. cerevisiae pump-expressing triplex, Nile Red efflux flow cytometry; at 10 µM; stronger effect = higher value; the pumps come from Candida albicans.
Assay [15] deals with ATP-binding cassette sub-family B member 6 (Homo sapiens) (UniProt Q9NP58). Briefly: ABCB6 transporter inhibitors, pilot screen, K562-ABCB6 cells, flow cytometry, validation set (AID 588550;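 active = inhibition above the screen-wide mean plus 3 SD, about 51%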;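 also: 0% = DMSO wells and 100% = benzethonium chloride 70 µM positive control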). The settings on record: K562-ABCB6 porphyrin accumulation, 1 h, at 10 µM, stronger effect = higher value.
A short description of assay [16]: promoters of myeloid differentiation in arrested cells, primary screen, cell-based, GFP/MAC1 double positive, flow cytometry, validation set (AID 588685).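 Also: compound exposure lasts four days before antibody staining and flow analysis; 0% = DMSO wells and 100% = 5 µM fulvestrant positive control.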 The settings on record: ER-HoxA9 marrow cells, stronger effect = higher value, normalized: vehicle 0, fulvestrant 100.

Inconclusive results are not listed. Activity calls are given as the source filed them.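 The calls were made as follows, unless noted: active = differentiation response of at least 50%, scaled between solvent and reference control, from cells with both markers; inactive = the rest.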

Beta-adrenergic receptor kinase 1 (Homo sapiens), sequence (P25098 whole entry, looked up): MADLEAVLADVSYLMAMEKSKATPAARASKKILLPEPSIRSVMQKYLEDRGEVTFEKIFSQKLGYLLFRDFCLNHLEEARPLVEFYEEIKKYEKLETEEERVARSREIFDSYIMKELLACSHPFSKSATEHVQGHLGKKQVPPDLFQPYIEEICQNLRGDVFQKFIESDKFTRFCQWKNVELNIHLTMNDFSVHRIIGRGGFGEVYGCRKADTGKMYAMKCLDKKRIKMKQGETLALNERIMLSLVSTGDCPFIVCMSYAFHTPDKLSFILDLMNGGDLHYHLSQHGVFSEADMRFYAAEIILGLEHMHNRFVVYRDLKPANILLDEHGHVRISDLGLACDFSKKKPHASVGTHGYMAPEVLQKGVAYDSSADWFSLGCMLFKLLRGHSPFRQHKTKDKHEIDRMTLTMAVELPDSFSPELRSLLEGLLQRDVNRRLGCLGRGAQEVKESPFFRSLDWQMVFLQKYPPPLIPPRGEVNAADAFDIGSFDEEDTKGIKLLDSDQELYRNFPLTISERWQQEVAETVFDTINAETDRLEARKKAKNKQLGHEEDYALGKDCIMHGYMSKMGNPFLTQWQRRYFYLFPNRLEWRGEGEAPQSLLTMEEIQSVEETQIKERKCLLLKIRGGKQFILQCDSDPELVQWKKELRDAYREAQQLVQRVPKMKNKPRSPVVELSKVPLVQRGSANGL
ATP-binding cassette sub-family B member 6 (Homo sapiens), sequence (Q9NP58 whole entry, looked up): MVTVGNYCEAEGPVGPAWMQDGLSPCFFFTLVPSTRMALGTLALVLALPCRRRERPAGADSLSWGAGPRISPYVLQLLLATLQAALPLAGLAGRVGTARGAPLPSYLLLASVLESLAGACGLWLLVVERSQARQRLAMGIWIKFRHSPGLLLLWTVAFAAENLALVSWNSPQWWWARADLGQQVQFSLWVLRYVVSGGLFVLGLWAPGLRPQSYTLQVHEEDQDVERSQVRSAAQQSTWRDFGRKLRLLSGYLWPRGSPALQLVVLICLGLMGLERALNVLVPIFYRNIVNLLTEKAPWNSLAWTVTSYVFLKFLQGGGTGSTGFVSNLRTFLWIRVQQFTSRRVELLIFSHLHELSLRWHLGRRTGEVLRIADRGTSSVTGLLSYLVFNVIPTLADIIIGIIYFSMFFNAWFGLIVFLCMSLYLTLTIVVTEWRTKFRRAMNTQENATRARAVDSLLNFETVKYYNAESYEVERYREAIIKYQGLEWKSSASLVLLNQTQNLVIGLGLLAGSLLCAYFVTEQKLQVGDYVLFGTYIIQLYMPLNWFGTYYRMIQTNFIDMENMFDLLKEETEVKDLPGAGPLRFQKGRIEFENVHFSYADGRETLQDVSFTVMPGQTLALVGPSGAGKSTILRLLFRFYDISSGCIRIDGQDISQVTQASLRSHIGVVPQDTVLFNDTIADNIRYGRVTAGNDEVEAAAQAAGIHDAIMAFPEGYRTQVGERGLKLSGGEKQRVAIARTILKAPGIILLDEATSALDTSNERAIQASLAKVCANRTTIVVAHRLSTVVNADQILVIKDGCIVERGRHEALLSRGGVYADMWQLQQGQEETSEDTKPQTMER
AP-2 complex subunit beta (Homo sapiens), sequence (P63010 whole entry, looked up, the tested form may be a part, one chain of several): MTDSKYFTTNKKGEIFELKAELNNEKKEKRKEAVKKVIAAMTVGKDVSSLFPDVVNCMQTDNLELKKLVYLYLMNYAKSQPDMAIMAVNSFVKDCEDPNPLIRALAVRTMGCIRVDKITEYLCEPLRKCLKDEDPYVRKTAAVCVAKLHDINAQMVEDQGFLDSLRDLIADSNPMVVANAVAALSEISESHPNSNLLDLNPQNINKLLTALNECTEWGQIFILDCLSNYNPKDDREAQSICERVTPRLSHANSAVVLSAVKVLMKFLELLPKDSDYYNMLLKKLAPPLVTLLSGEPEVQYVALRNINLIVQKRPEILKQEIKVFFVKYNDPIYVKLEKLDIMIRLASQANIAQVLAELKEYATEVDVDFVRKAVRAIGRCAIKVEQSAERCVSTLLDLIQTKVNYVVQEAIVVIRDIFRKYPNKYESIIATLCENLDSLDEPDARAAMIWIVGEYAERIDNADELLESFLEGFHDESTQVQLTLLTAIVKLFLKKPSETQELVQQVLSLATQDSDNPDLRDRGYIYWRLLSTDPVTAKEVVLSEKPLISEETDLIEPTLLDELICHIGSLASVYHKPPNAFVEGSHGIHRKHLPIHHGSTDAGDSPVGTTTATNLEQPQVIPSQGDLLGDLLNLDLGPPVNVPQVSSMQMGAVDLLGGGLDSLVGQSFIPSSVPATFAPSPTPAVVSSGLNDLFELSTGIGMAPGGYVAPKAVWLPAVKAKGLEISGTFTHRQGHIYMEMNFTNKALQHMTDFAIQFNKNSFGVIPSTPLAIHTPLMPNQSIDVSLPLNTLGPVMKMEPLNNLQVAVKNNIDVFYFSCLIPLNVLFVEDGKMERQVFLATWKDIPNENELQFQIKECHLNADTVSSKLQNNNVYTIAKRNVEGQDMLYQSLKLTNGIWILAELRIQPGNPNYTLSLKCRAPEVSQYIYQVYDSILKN
Beta-2 adrenergic receptor (Homo sapiens), sequence (P07550 whole entry, looked up): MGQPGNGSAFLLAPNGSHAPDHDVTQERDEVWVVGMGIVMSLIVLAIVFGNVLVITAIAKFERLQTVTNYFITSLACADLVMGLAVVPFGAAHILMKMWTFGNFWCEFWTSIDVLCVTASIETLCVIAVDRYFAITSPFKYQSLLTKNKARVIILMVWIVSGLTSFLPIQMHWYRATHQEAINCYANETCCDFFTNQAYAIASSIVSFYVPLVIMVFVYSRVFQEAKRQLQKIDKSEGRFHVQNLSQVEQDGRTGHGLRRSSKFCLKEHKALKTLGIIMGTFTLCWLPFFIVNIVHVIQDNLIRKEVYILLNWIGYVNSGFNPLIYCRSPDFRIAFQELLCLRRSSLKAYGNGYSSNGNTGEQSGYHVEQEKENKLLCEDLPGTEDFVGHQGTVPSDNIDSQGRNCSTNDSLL
Integrin beta-1 (Homo sapiens) + Integrin alpha-4 (Homo sapiens), sequence (P05556 whole entry, looked up): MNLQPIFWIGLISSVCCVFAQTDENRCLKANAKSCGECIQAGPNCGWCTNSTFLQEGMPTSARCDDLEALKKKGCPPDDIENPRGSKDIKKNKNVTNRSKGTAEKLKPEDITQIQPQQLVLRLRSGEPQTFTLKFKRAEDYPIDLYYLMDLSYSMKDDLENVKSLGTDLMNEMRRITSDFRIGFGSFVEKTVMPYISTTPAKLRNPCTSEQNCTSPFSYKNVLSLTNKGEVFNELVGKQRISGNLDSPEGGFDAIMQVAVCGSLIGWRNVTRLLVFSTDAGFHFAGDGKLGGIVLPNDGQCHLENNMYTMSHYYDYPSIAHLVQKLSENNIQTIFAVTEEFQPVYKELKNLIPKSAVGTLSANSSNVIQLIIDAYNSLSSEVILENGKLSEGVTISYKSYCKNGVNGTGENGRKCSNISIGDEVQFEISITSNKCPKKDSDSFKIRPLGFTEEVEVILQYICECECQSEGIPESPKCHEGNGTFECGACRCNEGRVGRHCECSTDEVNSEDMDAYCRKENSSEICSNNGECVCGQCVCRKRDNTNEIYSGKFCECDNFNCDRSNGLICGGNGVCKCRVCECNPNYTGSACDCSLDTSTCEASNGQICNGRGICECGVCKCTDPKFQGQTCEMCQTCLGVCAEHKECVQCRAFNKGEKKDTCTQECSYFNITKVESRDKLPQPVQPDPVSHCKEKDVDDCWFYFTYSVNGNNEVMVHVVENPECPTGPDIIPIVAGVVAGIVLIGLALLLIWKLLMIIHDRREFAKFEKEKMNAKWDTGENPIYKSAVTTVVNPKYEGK
Integrin beta-1 (Homo sapiens) + Integrin alpha-4 (Homo sapiens), sequence (P13612 whole entry, looked up): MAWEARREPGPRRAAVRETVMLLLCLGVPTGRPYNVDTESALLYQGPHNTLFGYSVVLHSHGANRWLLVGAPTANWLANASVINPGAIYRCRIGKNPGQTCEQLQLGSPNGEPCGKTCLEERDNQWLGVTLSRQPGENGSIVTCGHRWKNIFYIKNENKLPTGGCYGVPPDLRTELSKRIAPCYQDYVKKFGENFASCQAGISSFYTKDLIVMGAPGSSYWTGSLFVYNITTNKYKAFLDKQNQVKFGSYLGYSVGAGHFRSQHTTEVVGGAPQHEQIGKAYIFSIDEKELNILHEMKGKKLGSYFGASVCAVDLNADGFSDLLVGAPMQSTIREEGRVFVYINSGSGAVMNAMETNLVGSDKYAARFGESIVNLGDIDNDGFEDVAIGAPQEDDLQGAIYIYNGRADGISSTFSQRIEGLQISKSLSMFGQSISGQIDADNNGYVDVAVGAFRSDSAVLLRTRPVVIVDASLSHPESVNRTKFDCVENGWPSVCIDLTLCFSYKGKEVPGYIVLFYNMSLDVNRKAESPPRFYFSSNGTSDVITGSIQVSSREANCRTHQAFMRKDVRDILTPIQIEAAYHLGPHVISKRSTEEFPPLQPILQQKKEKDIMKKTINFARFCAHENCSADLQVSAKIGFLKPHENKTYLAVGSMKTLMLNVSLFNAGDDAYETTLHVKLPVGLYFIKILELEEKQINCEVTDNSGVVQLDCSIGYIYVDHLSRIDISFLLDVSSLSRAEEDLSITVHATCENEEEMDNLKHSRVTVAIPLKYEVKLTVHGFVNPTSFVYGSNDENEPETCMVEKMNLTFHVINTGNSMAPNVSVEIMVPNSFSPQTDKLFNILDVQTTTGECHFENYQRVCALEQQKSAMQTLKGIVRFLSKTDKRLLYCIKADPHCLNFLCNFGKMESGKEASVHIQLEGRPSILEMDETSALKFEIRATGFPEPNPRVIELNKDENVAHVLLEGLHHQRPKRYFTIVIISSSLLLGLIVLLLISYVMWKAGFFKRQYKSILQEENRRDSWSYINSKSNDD

What is called inhibition is the relative decrease from the control value, in per cent. For the compound `CC[C@]1(O)CC2CN(CCc3c([nH]c4ccccc34)[C@@](C(=O)OC)(c3cc4c(cc3OC)N(C=O)[C@H]3[C@@](O)(C(=O)OC)[C@H](OC(C)=O)[C@]5(CC)C=CCN6CC[C@]43[C@@H]65)C2)C1` (stereo not given in full), the percent of DMSO control GFP in assay [1] is 103% (inactive). Moreover, the values for the GFP response vs DMSO in assay [2] and in [4] were 98.5% (inactive) and 94% (inactive), respectively. The percent response of DMSO control in assay [3] was 101% (inactive). For the same compound, the GFP response, % of DMSO in assay [5] was 98.5% (inactive). In addition, the double positive events in assay [6] worked out at 61.8%. In addition, in [6], the vesicle binding response was 204% (inactive). Moreover, the values for the inhibition in assay [7], in assay [11] and in [15] were 48.7% (inactive), -4.62% (inactive) and 112% (active), respectively. Also, in [8], the superoxide response (% of plate) was 93% (inactive). The aptamer binding inhibition in assay [9] is 3% (inactive). The response in assay [10] was 23.4% (inactive); in assay [12], 6.03% (inactive). Also, the binding (% of control) in assay [13] is 97.2% (inactive). The efflux inhibition (fraction of control) in [14] was 0.12 (inactive). For the same compound, the differentiation response in [16] was 4% (inactive).
In the case of `CC(C)C(=O)Nc1cccnc1`, the percent of DMSO control GFP in assay [1] was 103% (inactive). The values for the GFP response vs DMSO in [2] and in assay [4] were 99.6% (inactive) and 115% (inactive), respectively. The percent response of DMSO control in assay [3] is 99.6% (inactive). Further, the GFP response, % of DMSO in assay [5] was 106% (inactive). Moreover, the double positive events in [6] stood at 68.8%. Also, the vesicle binding response in assay [6] is 294% (inactive). Moreover, the values for the inhibition in [7], in assay [11] and in assay [15] were 21.4% (inactive), -1.65% (inactive) and -4% (inactive), respectively. The superoxide response (% of plate) in assay [8] was 85.9% (inactive). In assay [9], the aptamer binding inhibition was 4% (inactive). Moreover, the response in assay [10] was 0.35% (inactive); in assay [12], 4.74% (inactive). Also, in [13], the binding (% of control) was 99.3% (inactive). For the same compound, the efflux inhibition (fraction of control) in assay [14] was -0.13 (inactive). For the same compound, the differentiation response in [16] is 0% (inactive).
On to `CCCn1c(=O)c2[nH]c(C3CCCC3)nc2n(CCC)c1=O`, for which the percent of DMSO control GFP in assay [1] was 92.6% (inactive). The values for the GFP response vs DMSO in assay [2] and in [4] were 137% (inactive) and 82.5% (inactive), respectively. Further, the percent response of DMSO control in assay [3] was 102% (inactive). Further, the GFP response, % of DMSO in assay [5] is 88.7% (inactive). In [6], this compound had a double positive events of 62.8%. Besides, the vesicle binding response in assay [6] was 193% (inactive). For the same compound, the inhibition in assay [7] was 0.64% (inactive); in assay [11], -0.16% (inactive); in assay [15] it was 7% (inactive). For the same compound, the superoxide response (% of plate) in assay [8] is 93.3% (inactive). For the same compound, the aptamer binding inhibition in assay [9] is 4% (inactive). Besides, the response is -5.24% (inactive) in assay [10] and -6.35% (inactive) in assay [12]. Besides, the binding (% of control) in assay [13] was 102% (inactive). In addition, the efflux inhibition (fraction of control) in assay [14] was -0.13 (inactive). Besides, the differentiation response in assay [16] was 2.46% (inactive).
In the case of `Cc1c(Cc2ccccc2)c(=O)oc2c(CN(C)C)c(O)c(Cl)cc12`, in assay [1], the percent of DMSO control GFP is 98.2% (inactive). The GFP response vs DMSO in assay [2] is 108% (inactive); in [4] it was 92.7% (inactive). The percent response of DMSO control in assay [3] was 94.2% (inactive). In assay [5], the GFP response, % of DMSO is 98% (inactive). Also, the double positive events in [6] stood at 61.8%. Moreover, in assay [6], the vesicle binding response was 358% (inactive). The inhibition in [7] was 0.58% (inactive); in [11], 0.49% (inactive); in [15] it was 2% (inactive). Also, the superoxide response (% of plate) in [8] is 98.2% (inactive). For the same compound, the aptamer binding inhibition in assay [9] was 3% (inactive). The results for the response in [10] and in assay [12] were -3.4% (inactive) and 0.93% (inactive), respectively. Besides, the binding (% of control) in assay [13] was 99.3% (inactive). In addition, the efflux inhibition (fraction of control) in assay [14] is -0.39 (inactive). The differentiation response in [16] was -5.62% (inactive).
Take `CC(C)(C)C(=O)NCCCNc1ccc([N+](=O)[O-])cc1`: the percent of DMSO control GFP in assay [1] was 103% (inactive). Moreover, the GFP response vs DMSO in assay [2] is 123% (inactive); in [4] it was 95.2% (inactive). Besides, in assay [3], the percent response of DMSO control was 93.9% (inactive). The GFP response, % of DMSO in [5] was 104% (inactive). In addition, in assay [6], the double positive events worked out at 67.3%. Besides, the vesicle binding response in assay [6] was 295% (inactive). Moreover, the values for the inhibition in assay [7], in [11] and in assay [15] were 5.49% (inactive), 22% (inactive) and 15% (inactive), respectively. Besides, the superoxide response (% of plate) in assay [8] was 86% (inactive). Further, in [9], the aptamer binding inhibition was -1% (inactive). Besides, the response in assay [10] was -6.07% (inactive); in [12] it was 1.78% (inactive). Besides, the binding (% of control) in assay [13] was 110% (inactive). Besides, the efflux inhibition (fraction of control) in [14] is -0.06 (inactive). Besides, the differentiation response in [16] was 12.3% (inactive).

Source of the values: PubChem BioAssay.
